biological target: AgAbp1; assay: SPOT peptide array binding signal intensity (averaged, normalized) (arbitrary units (background-subtracted, floor 0; scale differs between SH3 domains)); higher = stronger binding of the SH3 domain to the peptide
Summary of the method: (§1)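 E. coli BL21(DE3) was used to express GST-fused SH3 domains from four yeast species, which were then purified on glutathione Sepharose. These were incubated at 10 μg/ml in TBS-based blocking buffer overnight at 4°C on cellulose membranes carrying synthetic 15-mer peptides, in which cysteines were replaced by serines. Binding signal is the replicate average of normalized, background-subtracted spot intensity, in arbitrary units that differ between domains.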

Row | Binder | SPOT peptide array binding signal intensity
1 | GERSRPLVISILSSA | ≤ 0

biological target: AgBbc1; assay: as above
Summary of the method: as §1

Row | Binder | SPOT peptide array binding signal intensity
2 | GERSRPLVISILSSA | 14.8

biological target: AgBem1-D1; assay: as above
Summary of the method: as §1

Row | Binder | SPOT peptide array binding signal intensity
3 | GERSRPLVISILSSA | 73

biological target: AgBzz1-D1; assay: as above
Summary of the method: as §1

Row | Binder | SPOT peptide array binding signal intensity
4 | GERSRPLVISILSSA | 90

biological target: AgBzz1-D2; assay: as above
Summary of the method: as §1

Row | Binder | SPOT peptide array binding signal intensity
5 | GERSRPLVISILSSA | 106

biological target: AgCyk3; assay: as above
Summary of the method: as §1

Row | Binder | SPOT peptide array binding signal intensity
6 | GERSRPLVISILSSA | 14

biological target: AgFus1; assay: as above
Summary of the method: as §1

Row | Binder | SPOT peptide array binding signal intensity
7 | GERSRPLVISILSSA | 1940

biological target: AgHof1; assay: as above
Summary of the method: as §1

Row | Binder | SPOT peptide array binding signal intensity
8 | GERSRPLVISILSSA | 14.8

biological target: AgHse1; assay: as above
Summary of the method: as §1

Row | Binder | SPOT peptide array binding signal intensity
9 | GERSRPLVISILSSA | 106

biological target: AgLsb1; assay: as above
Summary of the method: as §1

Row | Binder | SPOT peptide array binding signal intensity
10 | GERSRPLVISILSSA | ≤ 0

biological target: AgLsb4; assay: as above
Summary of the method: as §1

Row | Binder | SPOT peptide array binding signal intensity
11 | GERSRPLVISILSSA | 262

biological target: AgMyo5; assay: as above
Summary of the method: as §1

Row | Binder | SPOT peptide array binding signal intensity
12 | GERSRPLVISILSSA | ≤ 0

biological target: AgNbp2; assay: as above
Summary of the method: as §1

Row | Binder | SPOT peptide array binding signal intensity
13 | GERSRPLVISILSSA | 25

biological target: AgRvs167; assay: as above
Summary of the method: as §1

Row | Binder | SPOT peptide array binding signal intensity
14 | GERSRPLVISILSSA | 3.67

biological target: AgSho1; assay: as above
Summary of the method: as §1

Row | Binder | SPOT peptide array binding signal intensity
15 | GERSRPLVISILSSA | 120

biological target: AgSla1-D1-D2; assay: as above
Summary of the method: as §1

Row | Binder | SPOT peptide array binding signal intensity
16 | GERSRPLVISILSSA | 11

biological target: AgSla1-D3; assay: as above
Summary of the method: as §1

Row | Binder | SPOT peptide array binding signal intensity
17 | GERSRPLVISILSSA | 5

biological target: CaAbp1-D1; assay: as above
Summary of the method: as §1

Row | Binder | SPOT peptide array binding signal intensity
18 | GERSRPLVISILSSA | 43

biological target: CaAbp1-D2; assay: as above
Summary of the method: as §1

Row | Binder | SPOT peptide array binding signal intensity
19 | GERSRPLVISILSSA | 2

biological target: CaBbc1; assay: as above
Summary of the method: as §1

Row | Binder | SPOT peptide array binding signal intensity
20 | GERSRPLVISILSSA | 55.2

biological target: CaBem1-D1; assay: as above
Summary of the method: as §1

Row | Binder | SPOT peptide array binding signal intensity
21 | GERSRPLVISILSSA | 28.5

biological target: CaBzz1-D1; assay: as above
Summary of the method: as §1

Row | Binder | SPOT peptide array binding signal intensity
22 | GERSRPLVISILSSA | 268

biological target: CaBzz1-D2; assay: as above
Summary of the method: as §1

Row | Binder | SPOT peptide array binding signal intensity
23 | GERSRPLVISILSSA | 175

biological target: CaCyk3; assay: as above
Summary of the method: as §1

Row | Binder | SPOT peptide array binding signal intensity
24 | GERSRPLVISILSSA | 37

biological target: CaFus1; assay: as above
Summary of the method: as §1

Row | Binder | SPOT peptide array binding signal intensity
25 | GERSRPLVISILSSA | 3880

biological target: CaHof1; assay: as above
Summary of the method: as §1

Row | Binder | SPOT peptide array binding signal intensity
26 | GERSRPLVISILSSA | ≤ 0

biological target: CaHse1; assay: as above
Summary of the method: as §1

Row | Binder | SPOT peptide array binding signal intensity
27 | GERSRPLVISILSSA | 10.5

biological target: CaLsb1; assay: as above
Summary of the method: as §1

Row | Binder | SPOT peptide array binding signal intensity
28 | GERSRPLVISILSSA | 0.5

biological target: CaLsb4; assay: as above
Summary of the method: as §1

Row | Binder | SPOT peptide array binding signal intensity
29 | GERSRPLVISILSSA | ≤ 0

biological target: CaMyo5; assay: as above
Summary of the method: as §1

Row | Binder | SPOT peptide array binding signal intensity
30 | GERSRPLVISILSSA | 24

biological target: CaNbp2; assay: as above
Summary of the method: as §1

Row | Binder | SPOT peptide array binding signal intensity
31 | GERSRPLVISILSSA | 171

biological target: CaRvs167; assay: as above
Summary of the method: as §1

Row | Binder | SPOT peptide array binding signal intensity
32 | GERSRPLVISILSSA | 45.8

biological target: CaRvs167-3; assay: as above
Summary of the method: as §1

Row | Binder | SPOT peptide array binding signal intensity
33 | GERSRPLVISILSSA | 538

biological target: CaSho1; assay: as above
Summary of the method: as §1

Row | Binder | SPOT peptide array binding signal intensity
34 | GERSRPLVISILSSA | 497

biological target: CaSla1-D1-D2; assay: as above
Summary of the method: as §1

Row | Binder | SPOT peptide array binding signal intensity
35 | GERSRPLVISILSSA | 11

biological target: CaSla1-D3; assay: as above
Summary of the method: as §1

Row | Binder | SPOT peptide array binding signal intensity
36 | GERSRPLVISILSSA | 170

biological target: ScAbp1; assay: as above
Summary of the method: as §1

Row | Binder | SPOT peptide array binding signal intensity
37 | GERSRPLVISILSSA | 3

biological target: ScBbc1; assay: as above
Summary of the method: as §1

Row | Binder | SPOT peptide array binding signal intensity
38 | GERSRPLVISILSSA | 4

biological target: ScBem1-D1; assay: as above
Summary of the method: as §1

Row | Binder | SPOT peptide array binding signal intensity
39 | GERSRPLVISILSSA | 9

biological target: ScBzz1-D1; assay: as above
Summary of the method: as §1

Row | Binder | SPOT peptide array binding signal intensity
40 | GERSRPLVISILSSA | 97

biological target: ScBzz1-D2; assay: as above
Summary of the method: as §1

Row | Binder | SPOT peptide array binding signal intensity
41 | GERSRPLVISILSSA | 619

biological target: ScCyk3; assay: as above
Summary of the method: as §1

Row | Binder | SPOT peptide array binding signal intensity
42 | GERSRPLVISILSSA | 121

biological target: ScFus1; assay: as above
Summary of the method: as §1

Row | Binder | SPOT peptide array binding signal intensity
43 | GERSRPLVISILSSA | 3300

biological target: ScHof1; assay: as above
Summary of the method: as §1

Row | Binder | SPOT peptide array binding signal intensity
44 | GERSRPLVISILSSA | ≤ 0

biological target: ScHse1; assay: as above
Summary of the method: as §1

Row | Binder | SPOT peptide array binding signal intensity
45 | GERSRPLVISILSSA | 500

biological target: ScLsb1; assay: as above
Summary of the method: as §1

Row | Binder | SPOT peptide array binding signal intensity
46 | GERSRPLVISILSSA | ≤ 0

biological target: ScLsb2; assay: as above
Summary of the method: as §1

Row | Binder | SPOT peptide array binding signal intensity
47 | GERSRPLVISILSSA | ≤ 0

biological target: ScLsb3; assay: as above
Summary of the method: as §1

Row | Binder | SPOT peptide array binding signal intensity
48 | GERSRPLVISILSSA | 6.5

biological target: ScLsb4; assay: as above
Summary of the method: as §1

Row | Binder | SPOT peptide array binding signal intensity
49 | GERSRPLVISILSSA | 7

biological target: ScMyo3; assay: as above
Summary of the method: as §1

Row | Binder | SPOT peptide array binding signal intensity
50 | GERSRPLVISILSSA | ≤ 0

biological target: ScMyo5; assay: as above
Summary of the method: as §1

Row | Binder | SPOT peptide array binding signal intensity
51 | GERSRPLVISILSSA | 1

biological target: ScNbp2; assay: as above
Summary of the method: as §1

Row | Binder | SPOT peptide array binding signal intensity
52 | GERSRPLVISILSSA | 71.5

biological target: ScPex13; assay: as above
Summary of the method: as §1

Row | Binder | SPOT peptide array binding signal intensity
53 | GERSRPLVISILSSA | 19.8

biological target: ScRvs167; assay: as above
Summary of the method: as §1

Row | Binder | SPOT peptide array binding signal intensity
54 | GERSRPLVISILSSA | 6

biological target: ScSho1; assay: as above
Summary of the method: as §1

Row | Binder | SPOT peptide array binding signal intensity
55 | GERSRPLVISILSSA | 910

biological target: ScSla1-D1-D2; assay: as above
Summary of the method: as §1

Row | Binder | SPOT peptide array binding signal intensity
56 | GERSRPLVISILSSA | 8

biological target: ScSla1-D3; assay: as above
Summary of the method: as §1

Row | Binder | SPOT peptide array binding signal intensity
57 | GERSRPLVISILSSA | 22

biological target: SpAbp1-D1; assay: as above
Summary of the method: as §1

Row | Binder | SPOT peptide array binding signal intensity
58 | GERSRPLVISILSSA | ≤ 0

biological target: SpBbc1; assay: as above
Summary of the method: as §1

Row | Binder | SPOT peptide array binding signal intensity
59 | GERSRPLVISILSSA | 18

biological target: SpBzz1-D1; assay: as above
Summary of the method: as §1

Row | Binder | SPOT peptide array binding signal intensity
60 | GERSRPLVISILSSA | 314

biological target: SpBzz1-D2; assay: as above
Summary of the method: as §1

Row | Binder | SPOT peptide array binding signal intensity
61 | GERSRPLVISILSSA | 0.75

biological target: SpCyk3; assay: as above
Summary of the method: as §1

Row | Binder | SPOT peptide array binding signal intensity
62 | GERSRPLVISILSSA | 26.5

biological target: SpHof1; assay: as above
Summary of the method: as §1

Row | Binder | SPOT peptide array binding signal intensity
63 | GERSRPLVISILSSA | 146

biological target: SpHof1-2; assay: as above
Summary of the method: as §1

Row | Binder | SPOT peptide array binding signal intensity
64 | GERSRPLVISILSSA | 12.2

biological target: SpHof1-3; assay: as above
Summary of the method: as §1

Row | Binder | SPOT peptide array binding signal intensity
65 | GERSRPLVISILSSA | 113

biological target: SpHse1; assay: as above
Summary of the method: as §1

Row | Binder | SPOT peptide array binding signal intensity
66 | GERSRPLVISILSSA | 482

biological target: SpLsb1; assay: as above
Summary of the method: as §1

Row | Binder | SPOT peptide array binding signal intensity
67 | GERSRPLVISILSSA | ≤ 0

biological target: SpLsb4; assay: as above
Summary of the method: as §1

Row | Binder | SPOT peptide array binding signal intensity
68 | GERSRPLVISILSSA | 9

biological target: SpMyo1; assay: as above
Summary of the method: as §1

Row | Binder | SPOT peptide array binding signal intensity
69 | GERSRPLVISILSSA | 6

biological target: SpNbp2; assay: as above
Summary of the method: as §1

Row | Binder | SPOT peptide array binding signal intensity
70 | GERSRPLVISILSSA | 146

biological target: SpPex13; assay: as above
Summary of the method: as §1

Row | Binder | SPOT peptide array binding signal intensity
71 | GERSRPLVISILSSA | 28

biological target: SpRvs167; assay: as above
Summary of the method: as §1

Row | Binder | SPOT peptide array binding signal intensity
72 | GERSRPLVISILSSA | 0.333

biological target: SpSla1-D1-D2; assay: as above
Summary of the method: as §1

Row | Binder | SPOT peptide array binding signal intensity
73 | GERSRPLVISILSSA | ≤ 0

biological target: SpSla1-D3; assay: as above
Summary of the method: as §1

Row | Binder | SPOT peptide array binding signal intensity
74 | GERSRPLVISILSSA | 11
